Source: publication PMC4336329 (PLoS ONE, 2015)
Screen size: about 310,000 compounds; about 14,000 (4.5%) showed an effect of 50% or more. The effect is printed as a negative number. Only a selection was taken, and strong results are over-represented in it overall.

Target: human ether-à-go-go-related gene (hERG) potassium channel (human, UniProt Q12809)
Experiment: primary screen, population patch clamp on CHO cells stably expressing hERG; higher = less effect of the substance
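Also: peak tail current of the secondary pulse compared with the same well before compound.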

Chain of human ether-à-go-go-related gene (hERG) potassium channel (Q12809 whole entry, looked up): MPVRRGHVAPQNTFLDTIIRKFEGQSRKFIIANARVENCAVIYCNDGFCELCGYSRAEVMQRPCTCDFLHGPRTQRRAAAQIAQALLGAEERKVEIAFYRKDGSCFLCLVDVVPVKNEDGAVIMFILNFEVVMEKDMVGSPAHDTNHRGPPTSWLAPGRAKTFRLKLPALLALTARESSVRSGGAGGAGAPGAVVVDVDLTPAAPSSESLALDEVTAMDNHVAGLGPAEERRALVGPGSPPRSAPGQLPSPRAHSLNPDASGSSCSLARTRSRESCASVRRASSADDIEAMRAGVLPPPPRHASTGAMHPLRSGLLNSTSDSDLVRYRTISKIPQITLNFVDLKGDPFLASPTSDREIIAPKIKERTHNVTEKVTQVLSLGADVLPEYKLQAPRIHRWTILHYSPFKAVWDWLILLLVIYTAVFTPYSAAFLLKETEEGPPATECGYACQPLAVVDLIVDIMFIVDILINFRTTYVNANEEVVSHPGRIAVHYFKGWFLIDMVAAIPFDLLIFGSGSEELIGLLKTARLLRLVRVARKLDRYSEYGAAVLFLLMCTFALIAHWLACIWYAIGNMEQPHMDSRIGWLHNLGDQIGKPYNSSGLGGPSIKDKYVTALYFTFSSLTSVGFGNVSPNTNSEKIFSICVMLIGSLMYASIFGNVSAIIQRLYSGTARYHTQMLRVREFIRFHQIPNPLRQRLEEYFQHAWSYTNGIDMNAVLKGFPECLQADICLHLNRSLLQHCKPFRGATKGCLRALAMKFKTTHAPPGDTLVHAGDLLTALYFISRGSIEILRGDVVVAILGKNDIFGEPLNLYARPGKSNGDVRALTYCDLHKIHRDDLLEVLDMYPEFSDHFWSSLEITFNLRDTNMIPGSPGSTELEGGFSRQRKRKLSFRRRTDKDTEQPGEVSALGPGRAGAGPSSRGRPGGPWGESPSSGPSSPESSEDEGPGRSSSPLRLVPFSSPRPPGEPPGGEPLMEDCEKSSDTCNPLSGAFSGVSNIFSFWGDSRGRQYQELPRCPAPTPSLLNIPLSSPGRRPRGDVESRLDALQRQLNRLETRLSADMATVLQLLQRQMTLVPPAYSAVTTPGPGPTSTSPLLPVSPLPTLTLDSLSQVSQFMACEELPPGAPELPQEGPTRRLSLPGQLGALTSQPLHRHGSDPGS

SMILES | hERG current change (%, negative = inhibition) at 10uM [%]
CC(C)c1ccc(/C=N/NC(=O)c2cccc(S(=O)(=O)N3CCOCC3)c2)cc1 | 10.1
Cc1c(NC(=O)C(C)Sc2ccccc2)c(=O)n(-c2ccccc2)n1C (centres unmarked) | -1.92
CC(C)N(N=Nc1ccc([N+](=O)[O-])cc1)C(C)C | 8.18
O=C(CC12CC3CC(CC(C3)C1)C2)N1CCCOC1 | -3.81
O=C(NCCN1CCOCC1)c1cc(Sc2cccc(Cl)c2)nc2ccccc12 | -77.2
CCOC(=O)c1c(CS(=O)(=O)c2ccccc2)n(C)c2cc(Br)c(O)c(CN(C)C)c12 | -50.4
O=C(NC1CCCCC1)c1ccccc1NC(=O)C1CC(=O)N(c2ccccc2)C1 (centres unmarked) | -76.8
COc1nc(N)c(S(=O)(=O)c2ccccc2)cc1C#N | -19
CCN(CC(=O)NCc1ccc(F)cc1)C(=O)COc1ccc(C)c(C)c1 | -53.6
O=C(Nc1nnc(CSCc2ccccc2F)s1)c1cccc([N+](=O)[O-])c1 | -0.45
Cc1ccc(S(=O)(=O)Nc2ccc(N3CCOCC3)cc2)cc1C | 2.95
Cc1[nH]nc(SCC(=O)N2CCCCCC2)c1[N+](=O)[O-] | 3.4
CC[N+](CC)(CC#Cc1ccccc1)CC#Cc1ccccc1.[Br-] | -69.8
COc1ccc(NC(=O)N2CCC(n3nnc4cc(C)ccc43)CC2)cc1 | -11.3
CC(=O)c1ccc(S(=O)(=O)NCCc2cn3ccc(C)cc3n2)cc1 | -29.9
COc1ccc(CCN(C)C2CCCN(C(=O)CCSC)C2)cc1OC (centres unmarked) | -57.2
CCCCn1c(-c2csc(C(C)C)c2)n[nH]c1=S | 20.9
COc1ccc(N2CCN(C(=O)COc3ccccc3)CC2)cc1 | -20.6
O=S(=O)(c1ccccc1)N(CC1CO1)c1cc(Cl)ccc1Cl (centres unmarked) | 14.2
O=C(Nc1ccc(N2CCCCC2)c(Cl)c1)c1ccc2c(c1)OCCO2 | -1.06
COc1ccccc1CNC(=O)c1cc(-c2ccccc2C)nn1CC1CC(c2cccnc2)=NO1 (centres unmarked) | -2.89
O=S(=O)(NCCN1CCCC1)c1ccc(Br)cc1 | -8.08

SMILES | hERG current change (%, negative = inhibition) at 10uM [%]
CC(C)=CC(=O)N1CCCC(N2CCN(c3ccccc3C)CC2)C1 (centres unmarked) | -16
CC(=O)NCC(=O)OC(C)C(=O)Nc1ccc(C(C)=O)cc1 (centres unmarked) | -10.4
CC1(C)N=C2C(=[N+]1[O-])CCC/C2=N\O | 11.6
COC(=O)CCNC(=O)CCc1ccc(S(=O)(=O)N2CCCCCC2)cc1 | -12.1
Cc1ccccc1OCc1nnc2n1CC(C)S2 (centres unmarked) | 7.43
CN(Cc1nc(-c2cnccn2)no1)Cc1n[nH]c2c1CCCCC2 | -0.424
Cc1ccccc1CN(C)CC(=O)NC(C)CCc1ccccc1 (centres unmarked) | -17.2
CCc1ccc2oc(C(=O)N3CCN(C)CC3)cc(=O)c2c1 | -32.4
O=C(O)C(=O)O.c1ccc(CN2CCN(C(c3ccccc3)c3ccccc3)CC2)cc1 | 2.22
CCN(CC(=O)NCc1ccc(F)cc1)C(=O)c1ccc(COc2ccccc2)cc1 | -47.9
CCOC(=O)c1[nH]ncc1CN1CCCC(C(=O)c2cccc3ccccc23)C1 (centres unmarked) | -45.8
CCOc1ccccc1NC(=S)N1CCC(NC(=O)NC23CC4CC(CC(C4)C2)C3)CC1 | -13.7
CCCC(=O)Nc1ccc(N2CCN(CC)CC2)c(Cl)c1.Cl | -47.8
Cc1cc(NC(=O)c2cccc(Oc3ccccc3)c2)n[nH]1 | 1.16
O=C(c1ccncc1)N1CCN(C(=O)c2ccncc2)CC1 | 12
O=C(Cc1ccccc1)Nc1ccc(SC(F)F)cc1 | -29.7
CCOC(CNC(=O)c1ccc2c(c1)ncn2-c1ccccc1OC)OCC | 2.14
COc1ccc(N2CCN(CC(=O)Nc3ccc(C)cc3)CC2)cc1 | -18.7
CC(Cc1cccs1)NC(=O)Nc1ccc(F)cc1 (centres unmarked) | 18.2
CC(C)=CCN1CCN(Cc2nc(-c3ccccc3)cs2)CC1CCO (centres unmarked) | -60.4
O=C(NN1CCOCC1)c1cn(-c2ccccc2)nc1-c1cccs1 | -1.47
CCN(CC)CCn1c2c(c(SCC(=O)Nc3ccccc3Cl)nc1=O)CCCC2 | -55.6

SMILES | hERG current change (%, negative = inhibition) at 10uM [%]
CSc1ccc(C(=O)C2CCCN(Cc3cccn3-c3cccnc3)C2)cc1 (centres unmarked) | -65.1
O=C(Nc1c(C(=O)N2CCOCC2)cnn1-c1ccccc1)c1ccc([N+](=O)[O-])cc1 | -16
O=C(CSc1ccccc1)N1CCN(C(=O)c2ccco2)CC1 | -10.1
CN(Cc1nccn1C)C(=O)c1ccc(OC2CCN(CCc3ccccc3)CC2)cc1 | -38.3
CN(CCNC(=O)C1CCCN(c2ncnc3c2nc2n3CCCCC2)C1)Cc1ccccc1 (centres unmarked) | -29.1
CN(C(=O)Cn1nnc(-c2ccc(F)cc2)n1)C1CCS(=O)(=O)C1 (centres unmarked) | -2.38
CN1CCN(C(=O)c2cnn(-c3ccccc3)c2NC(=O)c2ccccc2Br)CC1 | 3.72
FC(F)(F)Oc1ccc(NC(=S)NCc2ccccc2)cc1 | 4.62
CN(C)S(=O)(=O)c1ccc(C(=O)N2CC(=O)Nc3ccc(F)cc3C2c2ccc(F)cc2)cc1 (centres unmarked) | -21
O=C(CN1C(=O)CC(c2ccco2)Sc2ccccc21)NCc1ccc2c(c1)OCO2 (centres unmarked) | -37.1
CCCc1[nH]n(-c2ccc([N+](=O)[O-])cc2)c(=O)c1C=NCCN1CCNCC1 | -47.1
C=CCNc1ncnc2ccccc12 | 22.5
CC(=O)c1c(C)[nH]c(C(=O)COC(=O)CCCOc2ccccc2)c1C | 18.7
CCOc1cc(CNc2ccc3c(c2)CCC3)ccc1OC | -8.96
CCOC(=O)CSCC(=O)Nc1cc(C)ccc1C | 0.851
CCOc1ccc(NC(=O)C2CCN(C(=O)C3CC(=O)N(c4ccc(C)cc4)C3)CC2)cc1 (centres unmarked) | -22.1
COc1ccc(C(=O)Nc2nc3ccccc3[nH]2)cc1S(=O)(=O)N1CCOCC1 | -70.1
O=C(c1ccc(N2CCOCC2)c([N+](=O)[O-])c1)N1CCCC(C(F)(F)F)C1 (centres unmarked) | 2.23
COc1ccc(OCC(O)Cn2c(=N)n(CCN3CCCCC3)c3ccccc32)cc1.Cl (centres unmarked) | -68.1
CCc1ccc(CN2CCC(C(=O)Nc3ccc(Oc4ccccc4)nc3)CC2)o1 | -58.9
O=C(CN1CCCN(S(=O)(=O)c2ccc(F)cc2)CC1)Nc1c(Cl)cccc1Cl | -27.1
COc1ccccc1N(CC1CO1)S(=O)(=O)c1ccc(C)cc1 (centres unmarked) | 18.9

SMILES | hERG current change (%, negative = inhibition) at 10uM [%]
COC(=O)c1cccc(Oc2cccc(C(F)(F)F)c2)n1 | 13
O=C(c1ccc(-n2cncn2)c([N+](=O)[O-])c1)N1CCN(S(=O)(=O)c2ccccc2F)CC1 | -45.1
CCOCCCN1C(=O)C2C(C(=O)Nc3ccc(OCC)cc3)C3C=CC2(O3)C1C(=O)NC1CCCCC1 (centres unmarked) | -72.8
Cl.OC(COCCC12CC3CC(CC(C3)C1)C2)CN1CCCCC1 (centres unmarked) | -40.1
Cc1ccc(S(=O)(=O)N(CCC#N)CCN2CCCC2)cc1 | -21.9
CSCCC1NC(=O)N(CC(=O)Nc2c(Cl)cc(Cl)cc2Cl)C1=O (centres unmarked) | -2.68
CCCN1Cc2cccc(C(=O)N3CCN(c4ccccc4)CC3)c2C1=O | 6.02
CN1CCN(c2ccc(NC(=O)c3ccc(-c4cccc([N+](=O)[O-])c4)o3)cc2)CC1 | 5.35
COc1ccc(S(=O)(=O)N2CCCC2C(=O)Nc2nc3c(s2)CCCC3)cc1 (centres unmarked) | -14
COCCn1c(SCCCC(=O)c2ccc(Br)cc2)nnc1-c1ccncc1 | -60.7
COCC(=O)OC/C(O)=C(\C#N)c1nc2ccccc2[nH]1 | 11
CC(C)(C)c1ccc(S(=O)(=O)n2c(CN3CCOCC3)nc3ccccc32)cc1 | 3.73
CCOC(=O)C(NC(=O)Nc1cccc(C)n1)(OCC(F)(F)F)C(F)(F)F (centres unmarked) | 5.06
CCN1CCc2c(C#N)c(NCc3ccccc3)nc(N(CC)CC)c2C1 | -68.5
O=C(NC1CC2CCCC(C1)N2C(=O)NCc1ccccc1)C1CC1 (centres unmarked) | 4.22
Cc1cccc(-n2c(O)c(C=NCc3ccccn3)c3ccccc3c2=O)c1 | -60.9
Cc1ccc(OCC(=O)N2CCN(C3CCC(c4ccccc4)CC3)CC2)cc1.O=C(O)C(=O)O (centres unmarked) | -62.8
CCC12CN(C(=O)c3ccc(C)cc3)CC(CC)(CN(C(=O)c3ccc(C)cc3)C1)C2=O | -33.3
CCOc1ccc(NCc2cccn2-c2nnc(N3CCC(C(=O)NCCCN4CCCCC4CC)CC3)s2)cc1 (centres unmarked) | -68
CN(C)S(=O)(=O)c1ccc(NC(=O)CN2CCC(Cc3ccccc3)CC2)cc1 | -32.8
